Assay results published in PubChem BioAssay AID1460 (National Center for Advancing Translational Sciences (NCATS), 2008).
About 5,800 (2.1%) of roughly 270,000 compounds were called active. Roughly 16% stayed inconclusive and do not appear here. Calls come from the whole dose curve; as a rule, active = well fitted inhibition curve with a large enough effect; inconclusive = small, poorly fitted or top-dose-only effect; inactive = flat fitted curve, though single readings scatter. Only a selection was taken, and actives are over-represented in it overall.

Biological target: Microtubule-associated protein tau (Homo sapiens) (UniProt P10636)
Sequence (P10636 561-689 P618L limits assumed): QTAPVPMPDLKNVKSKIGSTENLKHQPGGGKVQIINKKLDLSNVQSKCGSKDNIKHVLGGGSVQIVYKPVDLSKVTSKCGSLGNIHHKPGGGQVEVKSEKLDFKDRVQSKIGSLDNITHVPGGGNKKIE
Assay: qHTS for Inhibitors of Tau Fibril Formation, Thioflavin T Binding; note: nearly all actives have a fitted effect of over 55% in size
Conditions: recombinant tau K18 P301L (four-repeat tau fragment), heparin-induced fibrillization, ThT fluorescence; series mostly up to 57.4 µM; activity, negative = inhibition: at the top concentration
How it was run: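 Heparin-induced fibrillization of the P301L-mutant K18 repeat-domain fragment of human tau was followed by ThT binding in quantitative high-throughput format.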
% is set by controls: 0 for no effect and ±100 for the full control effect; potency is the fitted concentration of half-maximal effect.

Structure (SMILES)	activity, negative = inhibition	Potency
COc1ccc(-c2csc(N3CCN(Cc4ccc5c(c4)OCO5)CC3)n2)cc1	-12.7% (inactive)	–
COc1ccc(C2=NN(c3ccccc3)C(c3cccs3)C2)cc1 (stereo not given)	-9.36% (inactive)	–
CCn1cc(C(=O)OCC(=O)Nc2cc(C)cc(C)c2)c(=O)c2ccc(C)nc21	-9.74% (inactive)	–
Cc1cccc2c(=O)cc(CSc3ccccc3NC(=O)C(C)C)[nH]c12	-2.42% (inactive)	–
Cc1ccc(/C=C/C(=O)Nc2ccc([N+](=O)[O-])c(NC(=O)/C=C/c3ccc(C)o3)c2)o1	–	12.6 µM (active)
C/C(=N\NC(=O)c1ccc(C)cc1)C1C(=O)c2ccccc2C1=O	–	5.01 µM (active)
CSc1nc(=O)c2c(n1C)NC(=O)CC2c1ccccc1OC(C)C (stereo not given)	5.27% (inactive)	–
O=C(CSc1nc2ccc([N+](=O)[O-])cc2[nH]1)c1ccc(Cl)cc1	-14.3% (inactive)	–
O=S(=O)(Nc1ccc2nc(-c3cccc(Cl)c3)oc2c1)c1ccccc1	10% (inactive)	–
CCCc1nn2c(=O)cc(COC(=O)c3ccc(NC(=O)C(C)Oc4ccccc4)cc3)nc2s1 (stereo not given)	-5.44% (inactive)	–
Cc1ccc(N2C(=O)C3C(c4ccccc4)(C2=O)C3(c2ccccc2)c2ccccc2)cc1 (stereo not given)	4.8% (inactive)	–
Cc1ccc(Cl)cc1NC(=O)Cc1ccc(-n2c(C)nc3cccnc32)cc1	-0.615% (inactive)	–
COc1cc(-c2cc3n(C)c(C)c(CCC(=O)Nc4ccc(F)cc4)c(=O)n3n2)cc(OC)c1OC	-6.9% (inactive)	–
COc1ccc(CCNC(=O)c2ccc3c(c2)sc2nc(-c4ccc(C)cc4)cn23)cc1OC	16.4% (inactive)	–
COc1ccc(NS(=O)(=O)c2cc(NC(=O)/C=C/c3cc(OC)c(OC)c(OC)c3)ccc2N2CCCCC2)cc1	-3.88% (inactive)	–
O=C(NC1CC1)c1ccc2c(c1)NC(=O)c1ccccc1S2	-6.02% (inactive)	–
Cc1cccc(NC(=O)N2CCC(CN3CCc4ccccc4C3)CC2)c1C	2.46% (inactive)	–
Cc1ccc(NC(=O)C2CCN(S(=O)(=O)c3cc(-c4noc(C)n4)ccc3C)CC2)c(C)c1	12.4% (inactive)	–
Cc1[nH]n(-c2ccc(Cl)cc2)c(=O)c1/C=N/n1c(C)nc2ccccc2c1=O	-19.5% (inactive)	–
CC(=O)Oc1cccc(N2C(=O)C3CC=C(Cl)CC3C2=O)c1 (stereo not given)	4.98% (inactive)	–
CCOC(=O)N1CCc2c(sc3c2C(=O)NC(c2ccccc2F)N3)C1 (stereo not given)	-16.9% (inactive)	–
COC(=O)CC1=NN(c2ccccc2)C(=O)C1	-12.9% (inactive)	–
CCOC(=O)C1CCCN(C(=O)Cn2ncc3c(C)n(Cc4ccc(F)cc4)c(C)c3c2=O)C1 (stereo not given)	-5.22% (inactive)	–
O=C(Nc1ccccc1Cl)c1ccc2nsnc2c1	-5.65% (inactive)	–
CCOc1cccc(CC(=O)N2CCc3c([nH]c4ccccc34)C2c2ccc(OC)cc2)c1OCC (stereo not given)	-12.2% (inactive)	–
Fc1ccc(Nc2nnns2)cc1	–	28.2 µM (active)
CCc1cccc(CC)c1NC(=O)Cn1c(=O)c(-c2cc(C)ccc2NC(C)=O)nc2ccccc21	0.406% (inactive)	–

Structure (SMILES)	activity, negative = inhibition	Potency
Cc1ccccc1C(=O)Nc1cc(C)c(O)c(-c2nc3ccccc3o2)c1	-2.98% (inactive)	–
Cc1onc(-c2ccc(F)cc2F)c1C(=O)Nc1cccc(C(F)(F)F)c1	1.56% (inactive)	–
Fc1ccc(/C=N/Nc2nc(-c3cccnc3)nc3ccccc23)cc1	-19.8% (inactive)	–
Cc1cn(C)c(CC(=O)NCc2ccc(Cl)cc2)c1C(=O)O	-5.43% (inactive)	–
O=C(CN1C(=O)COc2ccc(S(=O)(=O)N3CCCCCC3)cc21)N1CCN(c2cccc(C(F)(F)F)c2)CC1	-6.43% (inactive)	–
CCc1ccc(NC(=O)c2cc(S(=O)(=O)N3CCCC(C)C3)cn2C)cc1 (stereo not given)	4.85% (inactive)	–
COc1ccc(N2C(=O)CC(Nc3ccc(F)cc3)C2=O)c([N+](=O)[O-])c1 (stereo not given)	4.24% (inactive)	–
Cc1ccc(-c2nc(SCc3ccc(Br)cc3)n3[nH]c(=O)cc3n2)cc1	-2.48% (inactive)	–
CCOc1cc(C(=O)Nc2nnc3n2CCS3)cc(OCC)c1OCC	1.75% (inactive)	–
O=C(Nc1ccc(N2CCOCC2)cc1)c1ccc(-c2ccccc2[N+](=O)[O-])o1	–	2.24 µM (active)
CCCCNC(=S)NNC(=O)c1cc(C)on1	-2.68% (inactive)	–
CCc1ccccc1NC(=O)c1ccc(F)c(S(=O)(=O)NC2CCCCCC2)c1	7.47% (inactive)	–
Oc1cc(O)c2c(c1)OC(c1ccc(O)c(O)c1)C(O)C2 (stereo not given)	–	14.1 µM (active)
COc1ccc(Cl)cc1NC(=O)C(C)Sc1nc2c(c(=O)[nH]1)CCCC2 (stereo not given)	6.23% (inactive)	–
O=C(CCSCc1cccc(F)c1)NCc1ccccc1	12.1% (inactive)	–
CC(=O)N(C)c1ccc(NC(=O)C(F)(F)F)cc1	-4.07% (inactive)	–
COCCOC(=O)c1sc(=S)n(CCOC)c1N	–	28.2 µM (active)
CNC(=S)N/N=C/c1ccc(N2CCOCC2)s1	–	17.8 µM (active)
O=[N+]([O-])c1cccc(Nc2c3ccccc3nc3ccccc23)c1	-7.21% (inactive)	–
CCOC(=O)c1ccc(N2C(=O)c3n[nH]c(-c4ccco4)c3C2c2ccc(O)cc2)cc1 (stereo not given)	-15.9% (inactive)	–
CCN(CC)C(=O)CSC(Nc1cccc(F)c1)=C(C#N)C#N	–	28.2 µM (active)
CCC(Sc1nnc(-c2ccc(OC)cc2)c(-c2ccc(OC)cc2)n1)C(=O)NC1CCCCC1 (stereo not given)	3.2% (inactive)	–
Cc1ccc2c(c1)-c1c(cnn1CC(=O)Nc1ccccc1C#N)CO2	-7.6% (inactive)	–
Cc1ccc(Nc2ccc3cc(S(=O)(=O)N4CCCCC4)ccc3n2)cc1F	1.9% (inactive)	–
COc1ccc(-c2csc(Nc3ccc(O)cc3)n2)cc1	–	7.94 µM (active)
O=C(O)/C=C/C(=O)NNc1ccc([N+](=O)[O-])cc1	–	15.8 µM (active)
COc1ccc(/C=N/S(=O)(=O)c2ccccc2)cc1OC	8.82% (inactive)	–

Structure (SMILES)	activity, negative = inhibition	Potency
CCN(CCCNC(=O)c1c(C)oc2ncn(CC(C)C)c(=O)c12)Cc1ccccc1	8% (inactive)	–
CCOc1cc2[nH]c(=O)n(Cc3ccc(C(=O)NCCN(CC)CC)cc3)c(=O)c2cc1OCC	6.18% (inactive)	–
C[N+](C)(CCCCCC[N+](C)(C)CCCN1C(=O)c2cccc3cccc(c23)C1=O)CCCN1C(=O)c2cccc3cccc(c23)C1=O	3.91% (inactive)	–
COc1cc(CNC2CCCC2)c(Br)cc1OCc1ccccc1	2.58% (inactive)	–
Cc1ccc2nc(COc3cccc(NC(=O)Nc4ccc(C)c(Cl)c4)c3)cc(=O)n2c1	-13.6% (inactive)	–
CCN1/C(=C/C(=S)Nc2ccccc2)Sc2ccccc21	–	3.55 µM (active)
CC(C)c1ccc(C2C(C#N)=C(N)Oc3c2oc(CO)cc3=O)cc1 (stereo not given)	-9.29% (inactive)	–
O=C1c2ccccc2-c2ncnc3c(N4CCOCC4)cc(N4CCOCC4)c1c23	–	8.91 µM (active)
COc1ccc(C(=O)CSc2c(C(C)C)cnc3c2c(=O)n(C)c(=O)n3C)cc1	-12.6% (inactive)	–
COc1cccc(NC(=O)c2ccc3c(SCC(=O)O)c4c(nc3c2)CCCC4)c1	0.652% (inactive)	–
CCc1nnc(SCC(=O)Nc2cc(OC)ccc2OC)nc1CC	-13.1% (inactive)	–
CN(C)c1ccc(/C=N/NC(=O)c2ccc(Cn3cc(Br)cn3)o2)cc1	–	12.6 µM (active)
O=C(Nc1ccccc1Cl)/C(Cl)=C(\Cl)S(=O)c1ccccc1 (stereo not given)	–	2.82 µM (active)
COc1ccc(Cn2ccc3nc(C)c(C(=O)Nc4ccc(C)c(F)c4)cc3c2=O)cc1	-2.05% (inactive)	–
COc1ccc2nc(Nc3nc(-c4cc5ccccc5oc4=O)cs3)sc2c1	-4.36% (inactive)	–
Cc1ccc(-c2csc(SCC(=O)Nc3cc(C)on3)n2)cc1	-1.99% (inactive)	–
Cc1ccc(-c2cn3c(n2)sc2cc(C(=O)NCCCc4ccccc4)ccc23)cc1	-0.664% (inactive)	–
O=C(N/N=C/c1ccc2c(c1)OCO2)c1ccc(Cn2cc([N+](=O)[O-])cn2)o1	-0.161% (inactive)	–
COc1ccc2c(c1OC)C(=O)OC2c1c(O)nc(SC)n(-c2ccccc2)c1=O (stereo not given)	-12.8% (inactive)	–
CN(C)c1ccc(/C=N/Nc2cc(N3CCOCC3)nc(N3CCOCC3)n2)cc1	–	7.94 µM (active)
CCCNC(=O)C1CC(=O)N(c2ccc(OCC(=O)Nc3cccc(C)c3C)cc2)C1 (stereo not given)	-8.32% (inactive)	–
COc1ccc(CNC(=O)c2cc3c(s2)-c2ccccc2OC3)cc1	-9.54% (inactive)	–
CCCN(CCC)C(=O)Cn1c(=O)n(-c2ccc(Cl)cc2)c(=O)c2c3c(sc21)CCCCC3	2.08% (inactive)	–
CC(=O)Nc1cccc(/C(C)=N/NC(=O)c2ccccc2Cl)c1	-7.39% (inactive)	–
Cc1ccccc1CNC(=O)C1CCCN(S(=O)(=O)N(C)c2ccc(F)cc2)C1 (stereo not given)	-7.18% (inactive)	–
CCCOc1ccc(N2CC(C(=O)Nc3ccccn3)CC2=O)cc1 (stereo not given)	-8.67% (inactive)	–
COc1ccc(NC(=O)CCCN2C(=O)CCn3nc(-c4cn(C)c5ccccc45)cc32)cc1OC	-16.8% (inactive)	–

Structure (SMILES)	activity, negative = inhibition	Potency
Nc1ccc(Nc2ccccc2)cc1	–	15.8 µM (active)
Cc1ccc(N(C)C(=O)C2CCN(S(=O)(=O)c3ccc4c(c3)CCCN4C(=O)C3CCC3)CC2)cc1	-6.98% (inactive)	–
C=CCNc1scc(-c2ccccc2)[n+]1CC=C	-6.04% (inactive)	–
COc1ccc(N2CCN(S(=O)(=O)c3ccc(-c4coc(C)n4)cc3)CC2)cc1	-7.63% (inactive)	–
O=C(Cn1c(-c2cccs2)cc2ccccc21)NCCc1ccc(Cl)cc1	1.45% (inactive)	–
CCC1=Nc2cc(C(=O)NCCCOC(C)C)ccc2Sc2ccc(C)cc21	2.21% (inactive)	–
CCC1=C/C(=C\c2ccc3c(c2)OCO3)C(=O)S1	–	15.8 µM (active)
COCCNC(=O)CSc1c(C)cnc2c1c(=O)n(C)c(=O)n2C	-7.06% (inactive)	–
COC(=O)c1sc(=S)n(-c2ccccc2)c1N	-17% (inactive)	–
COc1ccc(CN2C(=O)CC(Cc3ccc(C)cc3)C2=O)cc1OC (stereo not given)	-2.42% (inactive)	–
CCOC(=O)C1CCN(C(c2ccc(F)cc2)c2sc3nc(-c4ccco4)nn3c2O)CC1 (stereo not given)	-6.53% (inactive)	–
Cc1ccc(Cl)cc1NC(=O)c1ccccn1	-6.15% (inactive)	–
COc1cc(/C=N/Nc2nc3ccccc3s2)ccc1O	–	5.62 µM (active)
COc1ccc(Cn2c(C(=O)O)c(CNCc3cccc(OC)c3)c3ccc(C)cc32)cc1	4.58% (inactive)	–
Cc1nc2ccc(S(=O)(=O)N(CC(=O)Nc3ccc(F)cc3)Cc3ccccc3)cc2s1	-5.37% (inactive)	–
COc1cccc2c1cc1c(=O)n(CC(=O)N3CCN(c4cccc(Cl)c4)CC3)nc(C)n12	2.8% (inactive)	–
Cc1[nH]c2ccccc2c1/C=N\NC(=O)Cn1nnc(-c2ccccc2)n1	3.95% (inactive)	–
Cc1cc(C)cc(NC(=O)c2cnc3sc(N4CCCC4)nn3c2=O)c1	3.36% (inactive)	–
O=C(CNC(=O)C(c1ccccc1)c1ccccc1)N/N=C\c1ccc2c(c1)OCO2	3.78% (inactive)	–
CCOC(=O)c1c(-c2ccccc2)csc1NC(=S)NC(=O)c1ccccc1	-20% (inactive)	–
O=C(Nc1cc(S(=O)(=O)N2CCOCC2)ccc1Cl)c1cc(=O)c2ccccc2o1	1.79% (inactive)	–
C=CC[n+]1c(-c2ccc(C)cc2)csc1NNC(=O)Nc1ccccc1	–	15.8 µM (active)
CCN(CC)c1cc(NC2CCCCC2)c2c3c(onc13)-c1ccccc1C2=O	–	11.2 µM (active)
CN(C(=O)CSc1nc2ccccc2n1Cc1ccccc1C#N)c1ccccc1	-9.62% (inactive)	–
